# Pf apPOL inh: Pf-apPOL DNA polymerase inhibition | AID 1794808 | actives 0.25% (n = 210,000) | inhibition, % at 10 µM | Recombinant Pf-apPOL, molecular beacon fluorescence, 1.5 h
# mHTT-CaM PPI inh: inhibitors of human mutant huntingtin-calmodulin interaction. P42858. AID 1671202. inhibition, % at 15 µM. actives 3.6% (n = 190,000). AlphaScreen His-mHTT/GST-CaM binding, luminescence;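 further: 0% = both proteins with DMSO and 100% = one protein alone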
# An asterisk follows results filed as active; i = inactive; / = no result shown. Sampled rows, rich in hits. Any-hit rate of the full collection: about 3.6%. No stated cut-off is given here; in the data, active means inhibition above about 50%; inactive means the rest.
SMILES,Pf apPOL inh,mHTT-CaM PPI inh
O=S(=O)(c1ccc2[nH]c3c(c2c1)CCCCC3)N1CCC2(CC1)OCCO2,-1.1,57.8*
COc1ccc(OC)c(CN2CCc3nc(Nc4ccccc4OC)ncc3C2)c1,-4.9,55.5*
O=C1NC(c2ccc(Br)cc2)=C(c2ccccc2)C1=O,-2.7,53.0*
Cc1cccc(C(=O)Nc2ccccc2C(=O)Nc2ccccc2)c1,-5.8,-1.3
Cc1cc(C)cc(N=Cc2[nH]c3ccc(Br)c(Cl)c3c2O)c1,-2.6,4.0
CC(=O)C1=C(C)NC(SCC(=O)c2cccc([N+](=O)[O-])c2)=C(C#N)C1c1cccc(C)c1 (stereo not drawn),-11.3,61.9*
COc1ccc(C)cc1NC(=O)N1CC2CCCN2c2ccccc21 (stereo not drawn),-0.1,83.3*
NNc1nnc(-c2ccccc2)c2ccccc12,1.7,67.6*
CCN(CC)c1ccc2cc(C(=O)Nc3ccccc3C)c(=N)oc2c1,-3.7,-19.0
Oc1c(C(Nc2cccc(C(F)(F)F)c2)c2cccnc2)ccc2cccnc12 (stereo not drawn),-3.5,99.0*
COc1ccc(C2=NN=C3COc4ccc(Cl)cc4N3C2)cc1,/,4.8
C=CCOc1ccc(C2CC(=O)Nc3n[nH]c(C)c32)cc1OC (stereo not drawn),1.1,-7.8
COc1cc(C2C3=C(CCCC3=O)Nc3nc(-c4ccc(O)cc4)nn32)cc(OC)c1OC (stereo not drawn),-2.0,12.3
CCCn1cnnc1C1CCN(C(=O)Cc2c[nH]c3ccccc23)CC1,1.7,13.1
Cc1cc(C(=O)NC2CCN(c3ccc(F)cc3)C2=O)no1 (stereo not drawn),0.5,-2.1
Cc1ccc(N2C(=O)CSC2c2ccc3c(c2)OCO3)cc1 (stereo not drawn),-2.0,1.0
O=C(c1cccs1)N1CCCC(OCc2ccc(C(F)(F)F)cc2)C1 (stereo not drawn),-1.7,50.6*
COc1ccc(C(=O)Nc2ccc(N(C)C)cc2)cc1[N+](=O)[O-],-6.1,58.5*
COc1cccc(OC)c1C(=O)N1CCN(C(=O)CC(C)C)CC1,-7.7,-4.2
CCc1cccc(NC(=O)N2CCc3c(c(-c4nc(-c5ccccc5)no4)nn3C)C2)c1,-4.1,4.4
CC(=O)n1c2c(c3ccccc31)OC(N)=C(C#N)C2c1ccc(F)cc1 (stereo not drawn),-5.8,5.0
COc1ccccc1N1CCN(c2ccc([N+](=O)[O-])c3cccnc23)CC1,1.1,4.1
O=C(Nc1ccc(F)c(F)c1)c1ccc(F)c(S(=O)(=O)NCCc2ccc(Cl)cc2)c1,-22.7,50.0*
COc1ccccc1-c1cc(C(=O)NCc2ccccn2)n(C)n1,-20.7,99.9*
COc1cc(CN2CCc3nc(Nc4ccc(F)cc4F)ncc3C2)cc(OC)c1OC,-5.6,33.9
SMILES,Pf apPOL inh,mHTT-CaM PPI inh
O=C(C1CC1c1ccccc1)N1CCN(C(=O)C2(c3cccs3)CCCC2)CC1 (stereo not drawn),-5.4,-3.1
CC(=O)N1CCC2(CC1)N=C(c1ccccc1O)CC(c1ccc(C)cc1C)N2 (stereo not drawn),-4.9,58.1*
CC(C)(C)N=C1Nc2ccccc2NC12CCCN(C(=O)COc1ccccc1)C2 (stereo not drawn),-4.6,35.8
Cc1cc(NCC(O)c2ccc([N+](=O)[O-])cc2)nc(-n2nc(C)cc2C)n1 (stereo not drawn),-2.0,97.4*
COc1ccccc1NS(=O)(=O)c1ccc(Cl)c(C(=O)Nc2ccc(Cl)cc2)c1,19.7,15.0
O=C(c1ccccn1)N1CCCC2(C1)Nc1ccccc1NC2=NCc1ccccc1 (stereo not drawn),-9.0,45.0
CCN(CC)C(=O)c1cc2cc3ccc(OC)cc3nc2s1,-6.4,4.0
Cc1cc(C(=O)NC(C(=O)NC2CC2)c2ccccc2)no1 (stereo not drawn),-3.7,2.3
COc1cc(/C=C2\C(=O)NC(=O)N(c3cc(C)cc(C)c3)C2=O)ccc1O,0.1,5.0
Cc1ccc2c(c1)N(C(=O)Nc1ccc(Cl)cc1)CCO2,-4.3,-4.5
CC(=O)NC1=NN(C(C)=O)C(c2ccc([N+](=O)[O-])cc2)S1 (stereo not drawn),0.9,2.0
COc1cccc(C=C2Oc3c(ccc4c3CN(Cc3ccccn3)CO4)C2=O)c1,-32.9,99.3*
O=c1cc(-c2ccccc2Cl)oc2c(NS(=O)(=O)c3cc(Cl)cc(Cl)c3O)ccc(O)c12,36.0,96.6*
O=C(c1ccc2ncnc(N3CCCC3)c2c1)N1CCN(c2ccccc2)CC1,-1.4,-2.5
Cc1nn(C(C)C(=O)Nc2ccc3c(C)cc(=O)oc3c2)c(C)c1[N+](=O)[O-] (stereo not drawn),15.4,-2.0
Cc1ccc(C)c(Oc2cc(NC(=O)CCCn3nc(C)c([N+](=O)[O-])c3C)cc([N+](=O)[O-])c2)c1,-0.2,1.0
COc1ccc(C2Nc3ccccc3NC3=C2C(=O)CC(c2ccccc2)C3)cc1 (stereo not drawn),-2.1,26.4
O=C(c1ccsc1)N1CCN(c2nc(CN3CCOCC3)cs2)CC1,-0.3,-0.3
O=C(c1ccncc1)N1CCC(n2nc(-c3ccsc3)ccc2=O)CC1,-6.1,15.6
Nc1c(Cl)cc(Cl)cc1[N+](=O)[O-],-3.8,2.4
COc1ccc2c(c1)NC(C)(C)C=C2C,/,17.9
COc1ccc(C2=NN3C(C2)c2ccccc2OC32CCCCC2)cc1OC (stereo not drawn),-7.6,45.0
COc1cc(OC)cc(N2CCN(Cc3ccc(F)cc3)C(C)C2=O)c1 (stereo not drawn),-5.0,78.6*
Cc1nc2c(C(=O)N3CCCC(C)C3)cnn2c(C)c1Cc1ccc(Cl)cc1 (stereo not drawn),-4.5,100.0*
CCc1ccc(NC(=O)CN2C(=O)C(c3ccc(F)cc3)=NC23CCCC3)cc1,-6.1,-11.6
SMILES,Pf apPOL inh,mHTT-CaM PPI inh
CCN1/C(=C/c2cccc[n+]2C)C=Cc2ccccc21,3.4,19.0
C=C1CCN([C@@H](Cc2ccccc2)C(=O)NCc2ccc(Cl)c(Cl)c2)S(=O)(=O)c2ccccc21,-2.1,42.7
O=C1NN(c2ccc(F)cc2)C(=O)/C1=C/c1cccc(Br)c1,16.6,70.0*
Cc1ccc(OCC(=O)O/N=C(\N)Cc2cccs2)c(Br)c1,-5.2,i
O=C(Cn1c(=O)oc2cc(Cl)ccc21)Nc1ncn[nH]1,-1.9,-2.0
Cc1nc(N2CCOCC2)c2c(C)c(C(=O)Nc3ccc([N+](=O)[O-])cc3C)sc2n1,-4.9,52.0*
COc1ccc(C=C2Oc3c(ccc4c3CN(Cc3ccccn3)CO4)C2=O)c(OC)c1OC,-4.0,-5.9
O=[N+]([O-])c1cccc2c1NC(c1ccccc1Br)C1CC=CC21 (stereo not drawn),-0.9,63.0*
CC(=O)Nc1cccc(-c2csc(Nc3ccc(C(=O)O)cc3)n2)c1,-9.9,9.4
